± gives the standard deviation. The full ranking holds about 8,200 sequences; the median of “pre-steady-state target cleavage rate” is about 0.024, and the highest 2% start at about 1.3. For the sample, the highest values were picked, then their nearest neighbours and some sequences at random.
Tested on: MIWI (PIWIL1) piRISC loaded with L1MC piRNA (30 nt)
Experiment: pre-steady-state target cleavage rate (min^-1); MIWI and MILI are mouse PIWI proteins and EfPiwi is from a freshwater sponge; tags in brackets are library labels; higher = faster piRNA-guided slicing of the target
Settings: guide: L1MC piRNA 5'p-UAACUAAAUACUAUGCAAGCUGUAGGUCCU
Summary of the method: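 Three pooled Cleave-'n-Seq trials supplied the data, with k3 capped at 0.0001 min^-1. In each, […] transcribed, DNA-blocked target RNA library and 1 nM active affinity-purified piRISC with one synthetic guide reacted in HEPES–potassium acetate buffer at 33 °C for 0–8 or 0–960 min, with or without 500 nM GTSF1 partner protein. Uncleaved targets were sequenced and normalised to depth and to weakly complementary targets. A burst-and-steady-state fit provided the pre-steady-state cleavage rate.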

[1] = auxiliary factor: 500 nM mouse GTSF1
[2] = auxiliary factor: none (no GTSF1)
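Note: 1 nM active piRISC with 0.1 nM target library at 33 °C single turnover.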

Sequence | pre-steady-state target cleavage rate [1] | pre-steady-state target cleavage rate [2]
UGGACCUACAGCUUCCAUAGUAAUUAGUUA | 0.0113 ± 0.0031 | –
AGGUGGUACAGCUUGCAUAGUAUUUAGUAA | 0.645 ± 0.065 | 0.04 ± 0.0068
AGGACCAACAGCUUGCAUAGUAUUUAGUAA | 0.974 ± 0.079 | 0.0722 ± 0.014
UCGACCUUCAGCUUGCAUAGUAUUUAGAAA | 0.659 ± 0.064 | 0.0103 ± 0.0029
UCCUGGAAGAGCUUCCAUAGUAUUUAGUUA | 0.255 ± 0.058 | –
UCGAGGAACAGCUUGCAUAGUAUUUAGUUA | 1.02 ± 0.076 | 0.057 ± 0.011
UCCUGGAUCAGCUAGCAUAGUAUUUUCAAA | 0.0506 ± 0.015 | –
UCCUGCUACAGCUUGCUUAGUAUUAAGUUA | 0.403 ± 0.038 | 0.00887 ± 0.0026
UCGAGCUACAGCUUGCAUAGUAUUUUGUUA | 1.06 ± 0.06 | 0.0528 ± 0.0088
UGGUCCUACAGCUUGCAUAGUAUUUUGUUA | 0.679 ± 0.03 | 0.0592 ± 0.011
UCCUGGAACAGCUAGCAUAGAAUUUAGUUA | 0.209 ± 0.02 | 0.0115 ± 0.0043
AGGACCUACAGCUUGCAUAGUAUUUUCUUA | 0.33 ± 0.049 | 0.03 ± 0.0093
AGGACGUUCAGCUUGCAUAGUAUUUAGUUA | 1.35 ± 0.063 | 0.0669 ± 0.01
UCCUGCAACAGCUUGCAUAGUAUUUAGAAA | 0.429 ± 0.059 | 0.00469 ± 0.0034
UCCUGGAUCACGUUGCAUAGUAUUUAGUAA | 0.0198 ± 0.0044 | –
AGGUGCUACAGCUUGCAUAGUAUUUAGUUA | 1.23 ± 0.064 | 0.0832 ± 0.016
UCCUCCUACAGCUUGCAUAGUUUUUAGAUA | 0.228 ± 0.036 | 0.00676 ± 0.0025
UCCUCUACAGCUUGCAUAGUAUUUAGUUA | 1.34 ± 0.047 | 0.0659 ± 0.011
UCGCACCUACAGCUUGCAUAGUAUUUAGUUA | 1.06 ± 0.13 | 0.0648 ± 0.015
UGGACCUACAGCCUUGCAUAGUAUUUAGUUA | 1.21 ± 0.081 | 0.0496 ± 0.0085
UCCUGGAUCACCAUGCAUAGUAUUUAGUUA | 0.0303 ± 0.0068 | –

Sequence | pre-steady-state target cleavage rate [1] | pre-steady-state target cleavage rate [2]
UCCUGGUACAGCUUGCAUACAAUUUAGUAA | 0.0076 ± 0.0052 | –
UGGACCUACAGCUUGAAUAGUAUUUAGUUA | 1.63 ± 0.08 | 0.0423 ± 0.0078
UGGGACCUACAGCUUGCAUAGUAUUUAGUUA | 1.11 ± 0.1 | 0.134 ± 0.033
UCCUCCUACAGCUUGCUUAGUAUUUAGUUA | 1.28 ± 0.06 | 0.0241 ± 0.0053
UCCUCCUACAGCUUGCAUUGAAUUUAGUUA | 0.183 ± 0.018 | 0.00617 ± 0.0025
UCCACCCACAGCUUGCAUAGUAUUUAGUUA | 0.787 ± 0.052 | 0.0508 ± 0.0088
UCCUGCUACUGCUUGCUUAGUAUUUAGUUA | 0.49 ± 0.039 | 0.0208 ± 0.003
UCCUCCUAGCAGCUUGCAUAGUAUUUAGUUA | 1.12 ± 0.046 | 0.0448 ± 0.0093
UGGACCUACAGCUAGGAUAGUAUUUAGUUA | 1.39 ± 0.068 | 0.00938 ± 0.0019
UCCUGCUAGAGCUUGCAUACUAUUUAGUUA | 0.248 ± 0.03 | 0.0221 ± 0.0058
UCCAACCUACAGCUUGCAUAGUAUUUAGUUA | 1.05 ± 0.037 | 0.055 ± 0.0073
UCCUGCUACAGCUUGCUUAGAAUUUAGUUA | 0.247 ± 0.026 | 0.00845 ± 0.0029
UCCUGGAUGUCGAACGUAAGUAUUUAAUUA | < 0.0001 | –
UCGACCUACAGCUUUGCAUAGUAUUUAGUUA | 1.4 ± 0.061 | 0.0371 ± 0.0078
AGGACCUACAGGAAGCAUAGUAUUUAGUUA | 0.977 ± 0.08 | 0.0104 ± 0.0029
UCCUGCUACAGCUUGGUAAGUAUUUAGUUA | 0.0624 ± 0.011 | –
UCGACCUACAGGUUGCAUAGUAUUUACUUA | 0.296 ± 0.04 | 0.025 ± 0.0051
UCCUGCUACAGCUAGGAUAGUAUUUAGUUA | 1.15 ± 0.12 | 0.006 ± 0.0018
UCCUGGAUGUCGAACGUAAGUAUUUAGUAUA | < 0.0001 | –
UCGACCUACACCUUGCAUAGUAUUUAGUUA | 1.15 ± 0.046 | 0.0525 ± 0.008
UCCUCCUACAGCUUGCAUAGUAUUUUAGUUA | 1.04 ± 0.044 | 0.0227 ± 0.0055

Sequence | pre-steady-state target cleavage rate [1] | pre-steady-state target cleavage rate [2]
UCCUGGUUCAGCUUGGAUAGUAUUUAGUUA | 0.791 ± 0.063 | 0.0603 ± 0.014
UCCUGGUACAGCUUACAUAGUAUUUAGUUA | 0.749 ± 0.056 | 0.0246 ± 0.0048
UCCUGGAUGUCGUAGCAUAGUAUUUAGUUA | 0.0153 ± 0.005 | –
UCCUGGAACAGCUUCCAUAGUAUUAAGUUA | 0.0095 ± 0.0047 | –
AGGGACCUACAGCUUGCAUAGUAUUUAGUUA | 1.31 ± 0.086 | 0.102 ± 0.021
UCCUGGUACAGCAUGCAUAGUAUUUAGUAA | 0.377 ± 0.04 | 0.00875 ± 0.0024
UCCACCUACAGCUUGCAUAGAAUUUACAAA | 0.308 ± 0.054 | –
UCCUGGAACAGCUUGCAUAGUUUUUUGUUA | 0.197 ± 0.025 | 0.0238 ± 0.0057
AGCUCCUACAGCUUGCAUAGUAUUUAGUUA | 1.37 ± 0.053 | 0.0847 ± 0.013
UCCUCCUAUCAGCUUGCAUAGUAUUUAGUUA | 1.49 ± 0.072 | 0.0492 ± 0.011
AAGACCUACAGCUUGCAUAGUAUUUAGUUA | 1.69 ± 0.062 | 0.0921 ± 0.015
AGGACAUACAGCUUGCAUAGUAUUUAGUUA | 1.32 ± 0.055 | 0.0818 ± 0.012
AGGACCUACAGGUUCCAUAGUAUUUAGUUA | 0.659 ± 0.17 | –
UGGACCUACAGCUUGCAUAGUAUUUCGUUA | 0.411 ± 0.054 | 0.0397 ± 0.0067
AGGACCAUACAGCUUGCAUAGUAUUUAGUUA | 1.06 ± 0.051 | 0.0829 ± 0.013
ACGACCUACUGCUUGCAUAGUAUUUAGUUA | 1.51 ± 0.054 | 0.0792 ± 0.013
UCGACCCUACAGCUUGCAUAGUAUUUAGUUA | 1.33 ± 0.061 | 0.0734 ± 0.012
UCGACCUACAGCUUGCAUAGUAUUUAGUUG [g2:g28:cont:t1G] | 0.569 ± 0.04 | 0.0703 ± 0.013
AGGACCUACAGCUUGCAUAGUAUUUAGUUU [g2:g30:cont:t1U] | 1.64 ± 0.079 | 0.165 ± 0.036
UGGACCUUCAGCUUGCAUAGUAUAUAGUUA | 1 ± 0.053 | 0.0376 ± 0.0085
UCCACCUACAGCAUGCAUAGUAUUUAGUUA | 0.977 ± 0.054 | 0.0309 ± 0.0079

Source: the supplement of paper PMC10338343
